From PubChem BioAssay
WRN helicase inh = qHTS for Inhibitors of WRN Helicase | WRN helicase unwinding, fluorescent forked duplex, kinetic | Potency, µM (series often up to 114 µM), without a hit: at the highest dose activity change, negative = inhibition, most hits filed as inhibitors | actives 0.46% (n = 360,000); note: nearly all actives have a fitted effect of over 55% in size
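Enzyme (20 nM final) and test compound sit together 15 min at room temperature before substrate addition. Substrate is a single-forked duplex oligonucleotide (100 nM) labelled with fluorophore and quencher, with 2 mM ATP; helicase unwinding raises red fluorescence, read kinetically.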
L3MBTL1 block = qHTS Assay for the Inhibitors of L3MBTL1 | AlphaScreen L3MBTL1–H3K9me1 peptide binding | actives 0.66% (n = 230,000) | Potency, µM (series often up to 57.1 µM), for the others: at the highest dose activity, negative = inhibition, most hits filed as inhibitors | Lethal(3)malignant brain tumor-like protein 1 (Homo sapiens), Q9Y468; note: nearly all actives have a fitted effect of over 60% in size
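L3MBTL1 50 nM + b-AHA-H3(1-15)K9me1 75 nM, 30 min RT; compound added, 30 min RT; streptavidin donor/Ni-chelate acceptor beads 10 ug/mL each final, 30 min RT dark; AlphaScreen read.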
BLM helicase inh = qHTS Assay for Inhibitors of Bloom's syndrome helicase (BLM). Potency, µM (highest dose often 56.1 µM), inactives show at the highest dose activity change, negative = inhibition, hits mostly inhibitors. recombinant BLM DNA unwinding, fluorescence dequenching. RecQ-like DNA helicase BLM (Homo sapiens), P54132. actives 0.2% (n = 350,000);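 note: plate controls were vehicle for no effect and no enzyme for full effect; nearly all actives have a fitted effect of over 35% in size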
RECQ1 inh-1 = qHTS Assay for Inhibitors of RecQ-Like Dna Helicase 1 (RECQ1) | actives 0.54% (n = 240,000) | Potency, µM (top dose mostly 57.3 µM), inactives show at the highest dose activity, negative = inhibition, most hits filed as inhibitors | RECQ1 DNA unwinding, red fluorescence kinetic read | AID 2549, 2010;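 note: plate controls were vehicle for no effect and no enzyme for full effect; nearly all actives have a fitted effect of over 30% in size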
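50 nM RECQ1T1 preincubated 15 min with compound in Tris pH 8.0 buffer with MgCl2, DTT, Tween-20 and 2.5 ug/ml poly(dI-dC); started with 200 nM TAMRA/BHQ-2 forked duplex and 2 mM ATP. Unwinding read as fluorescence (525/598 nm), two reads 2 h apart.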
APE1 inh = qHTS Assay for Inhibitors of the Human Apurinic/apyrimidinic Endonuclease 1 (APE1) | Potency, µM (top dose mostly 65.8 µM), for the others: top-dose activity change, negative = inhibition, usual class: inhibitors | actives 0.35% (n = 350,000) | DNA repair nuclease/redox regulator APEX1 (Homo sapiens), P27695 | recombinant APE1, TAMRA/BHQ-2 abasic DNA cleavage fluorescence;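 note: plate controls were vehicle for no effect and reference inhibitor for full effect; nearly all actives have a fitted effect of over 55% in size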
Target sequence (P27695 whole entry, looked up): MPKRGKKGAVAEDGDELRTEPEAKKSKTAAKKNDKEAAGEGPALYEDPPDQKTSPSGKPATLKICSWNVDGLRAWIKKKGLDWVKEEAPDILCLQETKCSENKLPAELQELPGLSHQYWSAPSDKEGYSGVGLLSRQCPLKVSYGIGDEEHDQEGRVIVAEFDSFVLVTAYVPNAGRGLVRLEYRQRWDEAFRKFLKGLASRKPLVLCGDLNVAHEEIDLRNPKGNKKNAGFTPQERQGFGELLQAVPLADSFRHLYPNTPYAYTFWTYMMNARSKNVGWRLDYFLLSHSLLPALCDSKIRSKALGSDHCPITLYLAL
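Quantitative HTS: incision of a TAMRA/BHQ-2 double-stranded substrate bearing a tetrahydrofuran abasic site by 0.75 nM APE1 raises fluorescence. Substrate 50 nM final, added after 15 min compound preincubation at room temperature; progress as third-minus-first kinetic read difference.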
FEN1 inh = qHTS Assay for the Inhibitors of Human Flap endonuclease 1 (FEN1) | P39748 | Recombinant FEN1 flap cleavage, fluorescence, 15 min | Potency, µM (doses to about 114 µM), for the others: at the top dose activity change, negative = inhibition, usual class: inhibitors | actives 0.35% (n = 390,000); note: nearly all actives have a fitted effect of over 65% in size
Target sequence (P39748 whole entry, looked up): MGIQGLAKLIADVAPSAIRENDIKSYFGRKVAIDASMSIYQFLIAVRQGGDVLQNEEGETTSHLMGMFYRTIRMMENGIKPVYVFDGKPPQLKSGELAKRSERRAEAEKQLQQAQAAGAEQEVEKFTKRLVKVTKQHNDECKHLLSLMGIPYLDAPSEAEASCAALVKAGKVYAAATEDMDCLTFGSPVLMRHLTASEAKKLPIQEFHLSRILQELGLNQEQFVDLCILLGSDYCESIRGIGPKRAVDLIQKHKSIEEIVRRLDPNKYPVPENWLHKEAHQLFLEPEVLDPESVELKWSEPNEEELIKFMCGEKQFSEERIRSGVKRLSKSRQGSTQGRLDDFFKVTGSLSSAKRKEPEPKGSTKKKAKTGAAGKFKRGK
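Quantitative HTS format: each compound was titrated, incubated with 10 nM nuclease for 15 min at room temperature, then challenged with flap substrate at 50 nM final. Signal change over 15 min gave concentration–effect curves.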
RECQ1 inh conf = Confirmation qHTS Assay for Inhibitors of RecQ-Like Dna Helicase 1 (RECQ1); shares compounds with RECQ1 inh-1; RECQ1 helicase DNA unwinding, fluorescence; Potency, µM (titrated, usually from 229 µM), for inactives: at the top dose activity change, negative = inhibition, most hits filed as inhibitors; actives 28% (n = 610); note: nearly all actives have a fitted effect of over 45% in size
ADP FP counter = Counterscreen for RECQ1 Inhibitors: ADP Fluorescence Polarization Displacement Assay. shares compounds with RECQ1 inh-1. ADP fluorescence polarization displacement counterscreen. Potency, µM (doses to about 228 µM), inactives show at the top dose activity change, negative = inhibition, hits mostly inhibitors. actives 27% (n = 530). AID 2711, 2010; note: nearly all actives have a fitted effect of over 45% in size
RECQ1 inh-2 = Confirmation qHTS Assay for Inhibitors of RecQ-Like Dna Helicase 1 (RECQ1) - Round 2 Cherry Picks; shares compounds with RECQ1 inh-1; recombinant RECQ1 DNA unwinding, red fluorescence; Potency, µM (doses to about 119 µM), without a hit: at the top dose activity, negative = inhibition, most hits filed as inhibitors; actives 15% (n = 1,100); AID 504841, 2011; note: nearly all actives have a fitted effect of over 50% in size
* hit, by the source's call; [ ] = another dose, or the depositor's remark. Compounds with a hit are over-represented: about 1% of the library has one in this group of screens. Calls come from the whole dose curve; as a rule, active = well fitted curve in the direction sought with a large enough effect; inconclusive = small, poorly fitted or top-dose-only effect, or another doubt; inactive = no such curve, though single readings can be large; an effect the other way counts as inactive or inconclusive. Unless noted, % is set by controls: 0 for no effect and ±100 for the full control effect; potency is the fitted concentration of half-maximal effect.

How did COc1ccc(-c2nnc3n2N=C(c2ccccc2OC)CS3)c(OC)c1 do in these assays?
BLM helicase inh: 5%; RECQ1 inh-1: inactive; APE1 inh: 7%

Results for COc1cc(/C=C2\SC(N)=NC2=O)ccc1OCC(=O)Nc1ccc(C)cc1 ?
WRN helicase inh: -9%[11.6 µM]; L3MBTL1 block: 14%; BLM helicase inh: -16%; RECQ1 inh-1: inconclusive; APE1 inh: 2%; FEN1 inh: -20%; RECQ1 inh-2: inconclusive

How did CCOc1ccc(C(=O)Nc2cccc(-c3cc4ccccc4oc3=O)c2)cc1[N+](=O)[O-] do in these assays?
WRN helicase inh: 8%[57.1 µM]; L3MBTL1 block: 6%; BLM helicase inh: -10%; RECQ1 inh-1: 25µM*; APE1 inh: -11%; FEN1 inh: 2%; RECQ1 inh-2: inconclusive

Results for O=C(c1ccco1)N1CCN(C(=O)c2cn(-c3ccccc3)nc2-c2ccccc2)CC1 ?
WRN helicase inh: 0%; L3MBTL1 block: 0%; APE1 inh: 13%; FEN1 inh: 18%

What do the screens show for `CCn1c(SCC(=O)Nc2nc(-c3ccccc3)cs2)nnc1-c1ccccc1`?
WRN helicase inh: -9%; L3MBTL1 block: 0%; BLM helicase inh: -2%; RECQ1 inh-1: -3%; APE1 inh: -7%; FEN1 inh: -7%; RECQ1 inh conf: inconclusive; ADP FP counter: 17%

How did c1coc(-c2nn3c(-c4ccco4)nnc3s2)c1 do in these assays?
WRN helicase inh: inconclusive; L3MBTL1 block: -29%; BLM helicase inh: -12%; RECQ1 inh-1: inconclusive; APE1 inh: inconclusive; FEN1 inh: -2%; RECQ1 inh-2: inconclusive

How did Cc1nnc(SCC(=O)N2N=C(c3ccc(Cl)cc3)CC2c2ccco2)[nH]c1=O (stereo not given) do in these assays?
WRN helicase inh: inconclusive; BLM helicase inh: -10%; RECQ1 inh-1: 32µM*; APE1 inh: -12%; FEN1 inh: inconclusive; RECQ1 inh-2: -30%

Results for O=C(NCCO)c1cc2c([nH]c3ccccc32)c(-c2ccc(F)cc2)n1 ?
WRN helicase inh: 1%[57.1 µM]; BLM helicase inh: -3%; APE1 inh: 15%; FEN1 inh: inconclusive

What do the screens show for `CCOC(=O)C1(CCc2ccccc2)CCN(C(=O)C2CCCO2)CC1` (stereo not given)?
WRN helicase inh: 4%; L3MBTL1 block: 4%; BLM helicase inh: -2%; RECQ1 inh-1: inconclusive; APE1 inh: -2%; FEN1 inh: -15%; RECQ1 inh-2: 2%

What do the screens show for `COc1ccc(C)cc1S(=O)(=O)Nc1ccncc1`?
WRN helicase inh: 0%; L3MBTL1 block: 10%; BLM helicase inh: -6%; RECQ1 inh-1: 20µM*; APE1 inh: 24%; FEN1 inh: 2%; RECQ1 inh-2: -7%

How did Cc1ccccc1OCCCCc1c(C)n[nH]c1C do in these assays?
WRN helicase inh: -7%; L3MBTL1 block: -6%; BLM helicase inh: -3%; RECQ1 inh-1: inconclusive; APE1 inh: -1%; FEN1 inh: -18%; RECQ1 inh-2: -14%

What do the screens show for `CC1(C(=O)NS(=O)(=O)c2cccc(C#N)c2)CCN1C(=O)c1ccc(C2CCCCC2)cc1` (stereo not given)?
WRN helicase inh: 2%

Results for Nc1ncnc2c1C(c1ccccc1)c1c(ccc3ccccc13)O2 (stereo not given) ?
L3MBTL1 block: 22%; APE1 inh: -3%; FEN1 inh: -14%

Results for O=C(O)c1ccc2c(c1)C(=O)N(c1cccc(C(=O)/C=C/c3ccccc3)c1)C2=O ?
WRN helicase inh: inconclusive; L3MBTL1 block: 11%; BLM helicase inh: -11%; RECQ1 inh-1: 6.3µM*; APE1 inh: 23%; FEN1 inh: inconclusive; RECQ1 inh conf: inconclusive; ADP FP counter: 3%[91.9 µM]; RECQ1 inh-2: inconclusive

How did CCc1ccc(NCc2cc3ccc(OC)cc3n(CC(=O)Nc3cccc(Cl)c3C)c2=O)cc1 do in these assays?
BLM helicase inh: -2%; FEN1 inh: -6%

How did CN(C)c1ccc(CNC(=O)C2(C)C=CCN2C(=O)c2ccccc2)cc1 (stereo not given) do in these assays?
BLM helicase inh: 5%; RECQ1 inh-1: 5%; APE1 inh: 13%

How did N=C1/C(=C\c2ccc(-c3cc(Cl)cc(Cl)c3)o2)C(=O)N=C2SC=C(c3ccccc3)N12 do in these assays?
WRN helicase inh: 1%; L3MBTL1 block: -9%; BLM helicase inh: 0%; RECQ1 inh-1: -4%; APE1 inh: 2%; FEN1 inh: 7%

Results for NS(=O)(=O)c1ccc(CCNC(=O)CSc2nc3ccsc3c(=O)n2CC(=O)O)cc1 ?
WRN helicase inh: 3%; L3MBTL1 block: 7%; BLM helicase inh: 6%; RECQ1 inh-1: -6%; APE1 inh: 12%; FEN1 inh: -4%

What do the screens show for `COc1ccc(Nc2ccccc2N)cc1`?
WRN helicase inh: inconclusive; L3MBTL1 block: -7%; BLM helicase inh: -24%; RECQ1 inh-1: 22µM*; APE1 inh: -5%; FEN1 inh: 1%; RECQ1 inh-2: 45µM*

Results for O=[N+]([O-])c1cc(Cl)ccc1Nc1nc(Nc2ccc(Cl)cc2[N+](=O)[O-])nc(N2CCOCC2)n1 ?
FEN1 inh: 0%; RECQ1 inh conf: -8%[69.1 µM]
